The values below come from PubChem BioAssay (Tox21).

The structures appear in SMILES notation. Inconclusive results are not listed. Active and inactive are the calls of the source. Unless noted, the call rests on the fitted dose curve; in most records, active means well fitted curve in the direction sought with a large enough effect in the repeat runs; inconclusive means weak or mixed curves; inactive means no such curve, though single readings can be large; an effect the other way counts as inactive or inconclusive.

The nature of assay [1]: qHTS assay to identify small molecule antagonists of the glucocorticoid receptor (GR) signaling pathway - cell viability counter screen (AID 720693). Further: nearly all actives have a fitted effect of over 55% in size.
Assay [2] is described as follows: qHTS assay for identifying genotoxic compounds that show differential cytotoxicity against isogenic chicken DT40 cell lines with known DNA damage response pathways - wild type cell line (AID 743012). Further: nearly all actives have a fitted effect of over 60% in size. Further: potency means the concentration at half of the fitted maximal effect. The method, boiled down: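 Using parental DT40 (300 cells/well), compounds delivered in DMSO incubate 40 h at 37 C/5% CO2. CellTiter-Glo reagent then stands 30 min at room temperature, and luminescence gives cell viability.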
(In general: qHTS replaces the single test concentration by a dilution series.)

Assay [3] can be described thus: qHTS assay for identifying genotoxic compounds that show differential cytotoxicity against isogenic chicken DT40 cell lines with known DNA damage response pathways - Rev3 mutant cell line (AID 743014). Further: nearly all actives have a fitted effect of over 55% in size. Further: potency means the concentration at half of the fitted maximal effect.
Assay [4] in a line: qHTS assay to identify small molecule antagonists of the androgen receptor (AR) signaling pathway - cell viability counter screen (AID 743033; further: nearly all actives have a fitted effect of over 45% in size; further: potency means the concentration at half of the fitted maximal effect).
Assay [5] is described as follows: qHTS assay to identify small molecule antagonists of the androgen receptor (AR) signaling pathway using the MDA cell line - cell viability counter screen (AID 743041; further: nearly all actives have a fitted effect of over 45% in size). The method, boiled down: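 MDA-kb2 AR-luc human breast carcinoma cells (MMTV-luciferase, AR/GR responsive) were treated with compounds plus R1881 agonist for 16 h at 37 °C. Viability was read as CellTiter-Fluor fluorescence in the same wells as the reporter assay.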

Assay [6] is described as follows: qHTS assay for identifying genotoxic compounds that show differential cytotoxicity against isogenic chicken DT40 cell lines with known DNA damage response pathways - Rad54/Ku70 mutant cell line (AID 743015). Further: nearly all actives have a fitted effect of over 60% in size. Further: potency means the concentration at half of the fitted maximal effect.
The target in assay [7] is Androgen receptor (Homo sapiens) (UniProt P10275). Kind of assay: qHTS assay to identify small molecule antagonists of the androgen receptor (AR) signaling pathway (AID 743035; active means well fitted inhibition curve with a large enough effect in the signal ratio in the repeat runs, not every such curve was filed as active; the % refers to the signal ratio). The method, boiled down: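 Using qHTS, AR-UAS-bla GripTite HEK293 cells received compound, then R1881, and were cultured 16 h at 37C/5% CO2 before a 2 h room-temperature LiveBLAzer B/G FRET substrate step and fluorescence measurement.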
Chain of Androgen receptor (Homo sapiens) (P10275 whole entry, looked up): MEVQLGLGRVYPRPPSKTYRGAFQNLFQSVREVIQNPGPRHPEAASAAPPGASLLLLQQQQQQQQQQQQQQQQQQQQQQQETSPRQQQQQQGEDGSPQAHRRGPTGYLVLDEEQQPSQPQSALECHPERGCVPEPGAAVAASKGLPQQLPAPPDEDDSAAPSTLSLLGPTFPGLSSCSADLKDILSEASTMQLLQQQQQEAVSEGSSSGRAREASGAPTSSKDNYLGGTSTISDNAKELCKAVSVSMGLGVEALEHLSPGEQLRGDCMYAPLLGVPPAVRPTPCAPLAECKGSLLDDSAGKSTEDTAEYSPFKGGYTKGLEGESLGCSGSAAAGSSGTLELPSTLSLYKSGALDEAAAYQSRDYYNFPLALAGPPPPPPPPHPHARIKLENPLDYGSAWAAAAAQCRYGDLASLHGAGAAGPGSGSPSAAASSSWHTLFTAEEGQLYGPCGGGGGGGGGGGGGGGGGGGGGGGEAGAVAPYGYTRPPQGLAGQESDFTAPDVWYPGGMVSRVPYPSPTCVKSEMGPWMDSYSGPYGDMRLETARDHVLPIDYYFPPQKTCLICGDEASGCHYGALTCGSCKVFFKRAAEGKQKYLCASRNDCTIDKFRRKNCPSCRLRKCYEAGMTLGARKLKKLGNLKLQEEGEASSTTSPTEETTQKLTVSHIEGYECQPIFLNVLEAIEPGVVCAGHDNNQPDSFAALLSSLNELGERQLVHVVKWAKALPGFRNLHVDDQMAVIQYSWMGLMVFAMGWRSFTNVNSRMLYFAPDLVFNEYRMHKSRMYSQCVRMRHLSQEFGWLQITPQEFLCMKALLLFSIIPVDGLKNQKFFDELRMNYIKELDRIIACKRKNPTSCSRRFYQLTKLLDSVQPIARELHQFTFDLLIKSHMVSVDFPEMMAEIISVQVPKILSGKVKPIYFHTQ

Assay [8] has the same target. Nature of the assay: qHTS assay to identify small molecule agonists of the androgen receptor (AR) signaling pathway (AID 743036; active means well fitted activation curve with a large enough effect in the signal ratio in the repeat runs, with a control signal flat, not every such curve was filed as active; the % refers to the signal ratio). A digest of the protocol: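 Beta-lactamase under UAS control, stably integrated in HEK293 GripTite cells, reports receptor activation. After 16 h compound treatment, cells received FRET substrate for 2 h at room temperature before fluorescence reading.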

The target is the same in assay [9]. Nature of the assay: qHTS assay to identify small molecule agonists of the androgen receptor (AR) signaling pathway using the MDA cell line (AID 743040; further: nearly all actives have a fitted effect of over 20% in size). The method, boiled down: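 MDA-kb2 breast carcinoma cells stably carrying an MMTV-driven luciferase reporter (AR- and GR-responsive) were seeded and held 5 h at 37C, 0% CO2, then exposed to compounds in DMSO for 16 h. Luminescence was read 30 min after ONE-Glo addition.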

Assay [10] shares this target. Nature of the assay: qHTS assay to identify small molecule antagonists of the androgen receptor (AR) signaling pathway using the MDA cell line (AID 743042; further: nearly all actives have a fitted effect of over 55% in size). A digest of the protocol:
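MDA-kb2 cells (human breast carcinoma, stably carrying an MMTV-luciferase reporter responsive to AR and GR) were plated at 3,000 cells/well and preincubated 5 hr at 37C, then given compound plus R1881 agonist for 16 h. ONE-Glo luminescence was read.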

Consider `COC(=O)CCC(=O)CN`, for which the Potency result in assay [1], in assay [2], in [3], in assay [4] and in [5] was “inactive” each time.
For the molecule `CN1CCN(CCC=C2c3ccccc3Sc3ccc(S(=O)(=O)N(C)C)cc32)CC1`, the Potency result in assay [1] and in assay [5] was “inactive” in each case. Also, the Potency in assay [2] is 10.6 µM (active); in assay [3], 13.3 µM (active); in assay [4], 23.9 µM (active).
Regarding `C[C@@](Cc1ccc(O)c(O)c1)(NN)C(=O)O`, the Potency result in [1], in assay [4] and in assay [5] was “inactive” throughout. The Potency in assay [2] and in assay [3] was 29.8 µM (active) throughout.
With `Cc1cc(-n2c(=O)[nH]c(=O)n(C)c2=O)ccc1Oc1ccc(S(=O)(=O)C(F)(F)F)cc1`, the Potency entry in [1] and in assay [5] was “inactive” in each case. Moreover, the Potency in [2], in [3] and in assay [6] was 26.6 µM (active) in each case.
On to `OC[C@H]1O[C@@H](n2cnc3c2NC=NC[C@H]3O)C[C@@H]1O`, for which the Potency entry in assay [1], in assay [2], in assay [3], in assay [4] and in assay [5] was “inactive” in each case.
As to `C/C1=C2N=C(/C=C3N=C(/C(C)=C4\[N-][C@@](C)([C@@H]5N=C1[C@](C)(CCC(=O)NCC(C)OP(=O)(O)O[C@H]1[C@@H](O)[C@@H](n6cnc7cc(C)c(C)cc76)O[C@@H]1CO)[C@H]5CC(N)=O)[C@@](C)(CC(N)=O)[C@@H]4CCC(N)=O)[C@@](C)(CC(N)=O)[C@@H]\3CCC(N)=O)C(C)(C)[C@@H]/2CCC(N)=O.CC(=O)O.[Co]` (some centres not stated), the Potency entry in assay [1], in assay [2], in assay [3] and in assay [4] was “inactive” each time.
Take `COc1ccc(CNCC(O)COc2ccc3[nH]c(=O)ccc3c2)cc1OC` (configuration not stated): the Potency result in [1], in assay [2], in assay [3], in assay [4] and in assay [5] was “inactive” each time.
Take `C=CCOc1ccc(CC(=O)O)cc1Cl`: the Potency entry in assay [1], in [2], in [3], in [4] and in [5] was “inactive” each time.
In the case of `CC1(C)S[C@@H]2[C@H](NC(=O)C3(N)CCCCC3)C(=O)N2[C@H]1C(=O)O`, the Potency result in assay [1], in [2], in assay [6], in assay [4], in assay [7] and in [8] was “inactive” throughout. Further, the Potency result in [9], in assay [5] and in assay [10] was “inactive” throughout.
Take `CC(C)(C)C(=O)OCOC(=O)[C@@H]1N2C(=O)[C@@H](N=CN3CCCCCC3)[C@H]2SC1(C)C`: the Potency entry in assay [1], in assay [2], in [3] and in assay [5] was “inactive” in each case.
For the molecule `COc1cc(NCCCC(C)N)c2ncccc2c1` (configuration not stated), the Potency entry in assay [1], in assay [4], in [9], in assay [5] and in [10] was “inactive” in each case. Moreover, the Potency in assay [2] is 29.8 µM (active); in assay [6] it was 21.1 µM (active).
`CC(CC(c1ccccc1)c1ccccc1)NC(C)(C)C` (configuration not stated): the Potency result in [1], in assay [4] and in [5] was “inactive” in each case. The Potency in assay [2] was 10.6 µM (active); in assay [3], 23.7 µM (active).
Take `CC(=O)O[C@H]1C[C@@]2(C)[C@@H](C[C@@H](O)[C@H]3[C@@]4(C)CC[C@@H](O)[C@@H](C)[C@@H]4CC[C@@]32C)/C1=C(\CCC=C(C)C)C(=O)O`: the Potency entry in assay [1], in assay [2], in [6], in [4], in assay [8] and in assay [9] was “inactive” throughout. Further, the Potency result in assay [10] is “inactive”.
On to `CC(C)[C@H](N)C(=O)OCC(CO)OCn1cnc2c(=O)[nH]c(N)nc21` (some centres not stated), for which the Potency result in assay [1], in [2], in assay [3], in [4] and in assay [5] was “inactive” in each case.
For `CCC(=O)c1ccc2c(c1)N(CCCN1CCN(CCO)CC1)c1ccccc1S2`, the Potency entry in assay [1] was “inactive”. Further, the Potency is 2.66 µM (active) in assay [2] and 4.22 µM (active) in [6].
Consider `CCN(CC)CCC(=O)N1c2ccccc2Sc2ccc(Cl)cc21`, for which the Potency result in assay [1] and in assay [4] was “inactive” in each case. The values for the Potency in [2] and in [6] were 8.41 µM (active) and 11.9 µM (active), respectively.
Turning to `CCOC(=O)c1c[nH]c2cc(OCC(C)C)c(OCC(C)C)cc2c1=O`, the Potency result in assay [1], in assay [2], in assay [6], in assay [4], in assay [9] and in assay [5] was “inactive” throughout. In assay [10], the Potency entry was “inactive”.
`CC[C@H]1OC(=O)[C@H](C)[C@@H](O[C@H]2C[C@@](C)(OC)[C@@H](O)[C@H](C)O2)[C@H](C)[C@@H](O[C@@H]2O[C@H](C)C[C@H](N(C)C)[C@H]2O)[C@](C)(O)C[C@@H](C)[C@@H]2N[C@@H](COCCOC)O[C@@H]([C@H]2C)[C@]1(C)O`: the Potency entry in assay [1], in assay [2], in assay [6] and in [4] was “inactive” each time.
`COc1ccc2cc([C@H](C)CO)ccc2c1`: the Potency entry in assay [1], in assay [2], in assay [3] and in assay [5] was “inactive” throughout.
Turning to `CNC(C)CCC=C(C)C` (configuration not stated), the Potency result in assay [1], in assay [4] and in assay [5] was “inactive” each time. Besides, the Potency in [2] was 23.7 µM (active); in assay [3], 29.8 µM (active).
In the case of `CCC(=O)O[C@@H]1CC(=O)O[C@H](C)C/C=C/C=C/[C@H](O)[C@H](C)C[C@H](CC=O)[C@H](O[C@@H]2O[C@H](C)[C@@H](O[C@H]3C[C@@](C)(O)[C@@H](OC(=O)CC)[C@H](C)O3)[C@H](N(C)C)[C@H]2O)[C@H]1OC`, the Potency result in assay [1], in assay [2], in assay [3] and in assay [5] was “inactive” throughout.
As to `Cc1cccc(C)c1NC(=O)NC1=CCCN1C`, the Potency result in assay [1], in assay [2], in assay [6], in assay [4], in [8] and in assay [9] was “inactive” each time. Also, the Potency result in assay [5] and in assay [10] was “inactive” throughout.
Consider `CO/N=C(\C(=O)N[C@@H]1C(=O)N2C(C(=O)O)=C(CSC(=O)c3ccco3)CS[C@H]12)c1csc(N)n1`, for which the Potency result in [1], in [2], in [3], in [7], in assay [9] and in [5] was “inactive” each time. The Potency entry in [10] was “inactive”.
Take `CCCCC[C@H](O)/C=C/[C@@H]1[C@H]2C/C(=C/CCCC(=O)O)O[C@H]2C[C@H]1O`: the Potency entry in assay [1], in assay [2], in [3], in assay [4] and in assay [5] was “inactive” each time.
